Experimental data published in PubChem BioAssay AID1159580 (chemical genetic matrix, 2015).
Several values for one entry are separate records, joined by “and”; a condition that tells them apart may be missing. Equal values may be shown once. In all, about 5,500 compounds went through this assay and about 2,000 (36%) were called active. Roughly 18% stayed inconclusive and do not appear here. No stated cut-off is given here; in the data, active means normalized growth mostly below about 0.91 (no sharp cut-off); inconclusive means no clear call, values can overlap the other calls; inactive means mostly above about 0.92. Some of the results follow.

Assay: chemical genetic growth profiling, strain panel (AID 1159580);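 further: tested at 20 µM; growth read once vehicle control cultures reached saturation at 30 °C; 1 = growth at the plate median or of vehicle wells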
Conditions: S. cerevisiae deletion strains, growth OD

Measured: normalized growth

O=C(O)c1cc(=O)c2c(Cl)cc(Cl)cc2[nH]1
inactive: locus YAL013W, strain DEP1, stronger effect = lower value 1 | locus YAL021C, strain ccr4, stronger effect = lower value 1 | locus YAL026C, strain drs2, stronger effect = lower value 1.02 | locus YAL030W, strain snc1, stronger effect = lower value 1.02 | locus YAL040C, strain CLN3, stronger effect = lower value 0.995 | locus YBL061C, strain skt5, stronger effect = lower value 1.01 | locus YBR009C, strain hhf1, stronger effect = lower value 1 | locus YBR021W, strain FUR4, stronger effect = lower value 1 | locus YBR023C, strain chs3, stronger effect = lower value 1.02 | locus YBR171W, strain sec66, stronger effect = lower value 1.01 | locus YBR229C, strain ROT2, stronger effect = lower value 1.01 | locus YBR231C, strain swc5, stronger effect = lower value 1.02 | locus YBR279W, strain paf1, stronger effect = lower value 1.01 | locus YCL011C, strain gbp2, stronger effect = lower value 1.01 | locus YCL016C, strain dcc1, stronger effect = lower value 1.01 | locus YCL029C, strain bik1, stronger effect = lower value 1.01 | locus YCL061C, strain MRC1 (second series), stronger effect = lower value 0.998 | locus YCL061C, strain MRC1, stronger effect = lower value 1.02 | locus YCL069W, strain vba3, stronger effect = lower value 1 | locus YCR088W, strain abp1, stronger effect = lower value 1.01 | locus YDL005C, strain med2, stronger effect = lower value 1.01 | locus YDL035C, strain GPR1, stronger effect = lower value 1.01 | locus YDL040C, strain nat1, stronger effect = lower value 1.01 | locus YDL074C, strain BRE1, stronger effect = lower value 1 | locus YDL101C, strain DUN1, stronger effect = lower value 1.01 | locus YDL134C, strain PPH21, stronger effect = lower value 1.02 | locus YDL185W, strain tfp1, stronger effect = lower value 1.01 | locus YDL192W, strain arf1, stronger effect = lower value 1.02 | locus YDR001C, strain nth1, stronger effect = lower value 1.01 | locus YDR069C, strain doa4, stronger effect = lower value 1.02 | locus YDR101C, strain arx1, stronger effect = lower value 1.03 | locus YDR137W, strain rgp1, stronger effect = lower value 1.02 | locus YDR150W, strain NUM1, stronger effect = lower value 0.999 | locus YDR159W, strain sac3, stronger effect = lower value 1.01 | locus YDR162C, strain NBP2, stronger effect = lower value 1.02 | locus YDR195W, strain ref2 1.02 | locus YDR297W, strain sur2, stronger effect = lower value 1.01 | locus YDR318W, strain mcm21, stronger effect = lower value 1.02 | locus YDR334W, strain swr1, stronger effect = lower value 1.01 | locus YDR335W, strain msn5, stronger effect = lower value 1.01 | locus YDR363W, strain ESC2, stronger effect = lower value 0.974 | locus YDR388W, stronger effect = lower value 1.01 | locus YDR392W, strain spt3, stronger effect = lower value 0.979 | locus YDR502C, strain sam2, stronger effect = lower value 1.01 | locus YEL003W, strain gim4, stronger effect = lower value 1.01 | locus YEL037C, strain rad23, stronger effect = lower value 1.01 | locus YEL061C, strain CIN8 (second series), stronger effect = lower value 1.01 | locus YEL061C, strain CIN8, stronger effect = lower value 1 | locus YER002W, strain NOP16, stronger effect = lower value 1 | locus YER015W, strain faa2, stronger effect = lower value 1.02 | locus YER016W, strain bim1, stronger effect = lower value 1.01 | locus YER110C, stronger effect = lower value 1.03 | locus YER111C, strain swi4, stronger effect = lower value 1.02 | locus YER155C, strain BEM2 (second series), stronger effect = lower value 1.03 | locus YER155C, strain BEM2, stronger effect = lower value 0.994 | locus YER167W, strain BCK2, stronger effect = lower value 1 | locus YFR010W, strain ubp6, stronger effect = lower value 1.02 | locus YGL078C, strain dbp3, stronger effect = lower value 1.01 | locus YGL086W, strain mad1, stronger effect = lower value 1.02 | locus YGL167C, strain pmr1, stronger effect = lower value 1.02 | locus YGL173C, strain kem1, stronger effect = lower value 1.02 | locus YGL227W, strain vid30, stronger effect = lower value 1.01 | locus YGL240W, strain doc1, stronger effect = lower value 1.02 | locus YGL248W, strain PDE1, stronger effect = lower value 1.01 | locus YGL253W, strain hxk2, stronger effect = lower value 1.02 | locus YGR078C, strain PAC10, stronger effect = lower value 1 | locus YGR135W, strain pre9, stronger effect = lower value 1.03 | locus YGR229C, strain SMI1, stronger effect = lower value 1.05 and 0.981 | locus YGR252W, strain gcn5, stronger effect = lower value 1 | locus YHR013C, strain ard1, stronger effect = lower value 0.987 | locus YHR027C, strain rpn1, stronger effect = lower value 1.02 | locus YHR030C, strain SLT2, stronger effect = lower value 1 | locus YHR079C, strain IRE1 (second series), stronger effect = lower value 1.01 | locus YHR094C, strain hxt1, stronger effect = lower value 1.02 | locus YHR129C, strain ARP1, stronger effect = lower value 1.01 | locus YHR142W, strain chs7, stronger effect = lower value 1.02 | locus YHR200W, strain rpn10, stronger effect = lower value 1.01 | locus YIL066C, strain RNR3, stronger effect = lower value 1.01 | locus YIL073C, strain SPO22, stronger effect = lower value 1.04 | locus YIL125W, strain kgd1, stronger effect = lower value 1.01 | locus YIR030C, strain dcg1, stronger effect = lower value 1.01 | locus YJL092W, strain hpr5, stronger effect = lower value 1.01 | locus YJL095W, strain BCK1 (second series), stronger effect = lower value 1.01 | locus YJL095W, strain BCK1, stronger effect = lower value 0.998 | locus YJL115W, strain asf1, stronger effect = lower value 1.01 | locus YJL129C, strain trk1, stronger effect = lower value 1.01 | locus YJL134W, strain LCB3, stronger effect = lower value 1.01 | locus YJL154C, strain vps35, stronger effect = lower value 1.01 | locus YJL164C, strain tpk1, stronger effect = lower value 1.01 | locus YJL166W, strain qcr8, stronger effect = lower value 1.02 | locus YJL168C, strain set2, stronger effect = lower value 1.02 | locus YJL187C, strain SWE1 (second series), stronger effect = lower value 1
